In PubChem BioAssay (NCATS) one finds Potency, activity, negative = cell killing and max response data, which are given here for 17 compounds.

Unmarked numbers belong to inactive results. Inconclusive results are not listed. Some structures have more than one record in an assay (separate samples or runs), and their calls can disagree. Active and inactive are the calls of the source. Unless noted, the call rests on the fitted dose curve; in most records, active means well fitted curve in the direction sought with a large enough effect; inconclusive means small, poorly fitted or top-dose-only effect, or another doubt; inactive means no such curve, though single readings can be large; an effect the other way counts as inactive or inconclusive.

Assay [1] deals with Es-2. In words: Primary qHTS to identify gynecologic anti-cancer compounds using libraries of approved drugs and bioactive compounds (AID 1345084). Further: on the % scale 0 is the no-effect control and ±100 the full control effect; nearly all actives have a fitted effect of over 55% in size. To be noted: Gynecologic cancer cell panel viability, ATPlite luminescence, 48 h; series mostly up to 57.5 µM. Put shortly:
(§1)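 Measured: luminescence after ATPlite addition (15 min, RT). Exposure: 48 h, 37 C, 5% CO2.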
(In general: Quantitative high-throughput screening tests each substance at several concentrations.)

Assay [2] relates to HeLa. The description is as above. To be noted: Gynecologic cancer cell panel viability, ATPlite luminescence, 48 h; series mostly up to 57.5 µM. Put shortly:
as §1

In assay [3] the test system is Hek293T. Described as above. To be noted: Gynecologic cancer cell panel viability, ATPlite luminescence, 48 h, control line for the selectivity index; series mostly up to 57.5 µM. Put shortly: as §1
In general terms: In ATP-based viability assays light output follows the ATP content of the culture.

Assay [4] relates to JEG-3. The description is as above. To be noted: Gynecologic cancer cell panel viability, ATPlite luminescence, 48 h; series mostly up to 57.5 µM. In a few lines:
as §1

The test system of assay [5] is OV90. Described as above. To be noted: Gynecologic cancer cell panel viability, ATPlite luminescence, 48 h; series mostly up to 57.5 µM. Put shortly:
as §1

Assay [6] has as its system PA-1. The description is as above. To be noted: Gynecologic cancer cell panel viability, ATPlite luminescence, 48 h; series mostly up to 57.5 µM. Put shortly:
as §1

For assay [7], the system named is SKOV3. Described as above. To be noted: Gynecologic cancer cell panel viability, ATPlite luminescence, 48 h; series mostly up to 57.5 µM. Put shortly: as §1
Assay [8] concerns Tov-21-G. Described as above. To be noted: Gynecologic cancer cell panel viability, ATPlite luminescence, 48 h; series mostly up to 57.5 µM. In a few lines:
as §1

The subject of assay [9] is Tov112D. The description is as above. To be noted: Gynecologic cancer cell panel viability, ATPlite luminescence, 48 h; series mostly up to 57.5 µM. Put shortly:
as §1

A short description of assay [10]: Drug repurposing screens with cells derived from glioblastoma tumor samples (AID 1345199). Further: nearly all actives have a fitted effect of over 40% in size. Further: potency means the concentration at half of the fitted maximal effect. On activity, negative = cell killing: on the % scale 0 is the no-effect control and ±100 the full control effect. To be noted: GBM patient neurospheres viability, ATP luminescence, 48 h. In a few lines: (§2)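 Four patient lines of CD133+ GBM neurospheres were screened at several concentrations; hits were retested in those lines plus three slower-growing GBM lines, using 48-hour treatment and ATP-based viability.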

In assay [11] the target is Nuclear receptor subfamily 1 group I member 2 (Rattus norvegicus) (UniProt Q9R1A7). In words: qHTS assay for small molecule activators of the rat pregnane X receptor (rPXR) signaling pathway (AID 651751; call rule not given here; further: 0% is about no effect). To be noted: rPXR reporter cells, luciferase (One-Glo), 24 h.
Chain of Nuclear receptor subfamily 1 group I member 2 (Rattus norvegicus) (Q9R1A7 whole entry, looked up): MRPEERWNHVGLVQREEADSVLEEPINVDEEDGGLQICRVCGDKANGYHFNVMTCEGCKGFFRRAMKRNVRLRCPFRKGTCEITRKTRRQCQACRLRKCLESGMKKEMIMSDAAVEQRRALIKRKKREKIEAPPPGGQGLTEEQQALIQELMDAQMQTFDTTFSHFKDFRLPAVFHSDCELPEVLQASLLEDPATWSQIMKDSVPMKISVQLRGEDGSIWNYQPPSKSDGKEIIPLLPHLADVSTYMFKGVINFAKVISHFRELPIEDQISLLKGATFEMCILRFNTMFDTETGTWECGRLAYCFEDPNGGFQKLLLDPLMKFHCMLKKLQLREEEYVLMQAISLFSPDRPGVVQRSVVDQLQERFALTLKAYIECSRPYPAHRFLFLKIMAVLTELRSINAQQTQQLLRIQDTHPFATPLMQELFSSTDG
Assay [12] deals with astro. In words: Drug repurposing screens with cells derived from glioblastoma tumor samples (AID 1345199). Further: nearly all actives have a fitted effect of over 40% in size. Further: potency means the concentration at half of the fitted maximal effect. On activity, negative = cell killing: on the % scale 0 is the no-effect control and ±100 the full control effect. To be noted: viability, ATP luminescence, 48 h; series mostly up to 45.9 µM. In a few lines: as §2
Where [13] appears, read: at 45.9 µM (top of the series), tumour line D.
The mark [14] stands for this setting: at 45.9 µM (top of the series), tumour line B.
The mark [15] stands for this setting: at 46 µM (top of the series), tumour line A.

On to `CC(C)(C)CC(C)(C)c1ccc(O)cc1`, for which the Potency result in [1], in assay [2], in [3], in [4], in assay [5] and in [6] was “inactive” each time. Also, the Potency entry in [7], in [8] and in assay [9] was “inactive” throughout. The activity, negative = cell killing in [10] (setting [13]) was -15%. In addition, the Potency in assay [10] (tumour line B) is 44.7 µM (active); in assay [10] (tumour line D) it was 63.1 µM (active). Besides, in assay [11], the max response was -11.1%.
Consider `Cc1cccc(C)c1NC1=NCCCS1`, for which the Potency entry in assay [1], in [2], in assay [3], in assay [4], in assay [5] and in assay [6] was “inactive” throughout. For the same compound, the Potency result in [7], in assay [8] and in [9] was “inactive” throughout. In addition, the activity, negative = cell killing in assay [10] (setting [14]) is -12.3%. Moreover, the Potency in [10] (tumour line A) was 17.8 µM (active).
For `CC(O)(CS(=O)(=O)c1ccc(F)cc1)C(=O)Nc1ccc(C#N)c(C(F)(F)F)c1` (stereo not given), the Potency result in assay [1], in [2], in assay [3], in assay [4], in [5] and in assay [6] was “inactive” each time. In addition, the Potency result in assay [7], in assay [8] and in assay [9] was “inactive” each time.
With `C=C1CC[C@@]2(O)[C@H]3Cc4ccc(O)c5c4[C@@]2(CCN3CC2CC2)[C@H]1O5`, the Potency entry in [1], in assay [2], in [3], in assay [4], in assay [5] and in assay [6] was “inactive” in each case. The Potency result in assay [7], in assay [8], in assay [9] and in assay [12] was “inactive” each time. In addition, the activity, negative = cell killing is -11% in assay [10] (setting [14]) and 5.06% in [10] (setting [13]).
Regarding `O=C(O)c1ccc2[nH]cc(CCCCN3CC=C(c4ccccc4)CC3)c2c1`, the Potency result in assay [1], in [2], in assay [3], in [4], in assay [5] and in assay [6] was “inactive” throughout. Further, the Potency entry in [7], in [8], in assay [9] and in assay [12] was “inactive” each time. Also, the activity, negative = cell killing is -0.385% in assay [10] (setting [14]) and -15.3% in assay [10] (setting [13]).
Turning to `COc1ccccc1N1CCNCC1`, the Potency result in assay [1], in assay [2], in [3], in assay [4], in [5] and in [6] was “inactive” each time. The Potency result in assay [7], in [8] and in assay [9] was “inactive” throughout. Also, the results for the activity, negative = cell killing in assay [10] (setting [14]), in assay [10] (setting [13]) and in [10] (setting [15]) were -16.5%, -3.17% and -37.1%, respectively.
Regarding `C=CCN1CC[C@]23c4c5ccc(O)c4O[C@H]2C(=O)CC[C@@]3(O)[C@H]1C5`, the Potency entry in assay [1], in assay [2], in [3], in [4], in [5] and in assay [6] was “inactive” throughout. Further, the Potency entry in [7], in assay [8] and in [9] was “inactive” each time. The values for the activity, negative = cell killing in [10] (setting [13]) and in [10] (setting [15]) were -22.2% and 15.9%, respectively.
As to `CN1CCN(C(=O)O[C@H]2c3nccnc3C(=O)N2c2ccc(Cl)cn2)CC1`, the Potency result in assay [1], in [2], in assay [3], in [4], in assay [5] and in assay [6] was “inactive” throughout. Besides, the Potency entry in [7], in assay [8] and in [9] was “inactive” each time. For the same compound, the activity, negative = cell killing is -4.94% in [10] (setting [14]), -12.7% in assay [10] (setting [13]) and -22.2% in assay [10] (setting [15]).
With `Cc1cccc(C)c1NC(=O)CN1CCCC1=O`, the Potency entry in assay [1], in assay [2], in assay [3], in [4], in [5] and in [6] was “inactive” each time. Also, the Potency result in [7], in assay [8] and in assay [9] was “inactive” throughout. For the same compound, the activity, negative = cell killing in assay [10] (setting [14]) is -2.88%; in [10] (setting [13]), -0.691%; in assay [10] (setting [15]) it was -27.7%.
For `CC(C)=CC1C(C(=O)OCc2cccc(Oc3ccccc3)c2)C1(C)C` (stereo not given), the Potency result in assay [1], in [2], in assay [3], in assay [4], in assay [5] and in assay [6] was “inactive” in each case. For the same compound, the Potency entry in [7], in assay [8], in assay [9] and in assay [12] was “inactive” in each case. The activity, negative = cell killing was -17.7% in [10] (setting [14]) and -26.5% in [10] (setting [13]). Besides, in [10] (tumour line A), the Potency is 12.6 µM (active).
As for `NCC1(CC(=O)O)CCCCC1`, the Potency entry in assay [1], in assay [2], in assay [3], in [4], in [5] and in assay [6] was “inactive” each time. The Potency result in [7], in [8], in assay [9] and in assay [12] was “inactive” each time. For the same compound, the activity, negative = cell killing is -18.9% in assay [10] (at 21.2 µM (top of the series), tumour line B); -10.4% in assay [10] (at 21.2 µM (top of the series), tumour line D); -25.7% in assay [10] (at 21.3 µM (top of the series), tumour line A).
Take `CCN(C(C)=O)c1cccc(-c2ccnc3c(C#N)cnn23)c1`: the Potency entry in assay [1], in assay [2], in assay [3], in assay [4], in assay [5] and in assay [6] was “inactive” throughout. Also, the Potency result in assay [7], in assay [8], in [9] and in assay [12] was “inactive” in each case. Moreover, the results for the activity, negative = cell killing in [10] (setting [14]) and in assay [10] (setting [13]) were -13.5% and -2.81%, respectively.
For the compound `O=C1NCN(c2ccccc2)C12CCN(CC1COc3ccccc3O1)CC2` (stereo not given), the Potency result in assay [1], in assay [2], in assay [3], in [4], in assay [5] and in [6] was “inactive” throughout. The Potency result in [7], in assay [8], in [9] and in assay [12] was “inactive” each time. The activity, negative = cell killing in assay [10] (setting [14]) is -6.74%. In addition, in assay [10] (tumour line A), the Potency was 12.6 µM (active).
For the compound `Cc1ccc(-c2nc3ccc(C)cn3c2CC(=O)N(C)C)cc1`, the Potency entry in [1], in assay [2], in [3], in assay [4], in assay [5] and in assay [6] was “inactive” each time. Besides, the Potency entry in assay [7], in assay [8], in [9] and in assay [12] was “inactive” in each case. The activity, negative = cell killing was -10.9% in [10] (setting [14]), 2.33% in assay [10] (setting [13]) and -24.8% in assay [10] (setting [15]).
In the case of `CC(C)(C)NCC(O)c1cc(Cl)c(N)c(Cl)c1` (stereo not given), the Potency result in [1], in assay [2], in assay [3], in assay [4], in [5] and in [6] was “inactive” each time. For the same compound, the Potency entry in [7], in assay [8] and in assay [9] was “inactive” each time. The activity, negative = cell killing is -4.05% in assay [10] (setting [14]) and -25.9% in assay [10] (setting [13]).
As for `CN1C(=S)CN=C(c2ccccc2)c2cc(Cl)ccc21`, the Potency entry in assay [1], in assay [2], in assay [3], in [4], in assay [5] and in assay [6] was “inactive” in each case. Also, the Potency entry in assay [7], in assay [8] and in assay [9] was “inactive” throughout. The activity, negative = cell killing in [10] (setting [14]) was -24.8%; in assay [10] (setting [13]), -20.4%.
For the compound `CC[C@@H](CO)NC(=O)[C@@H]1C=C2c3cccc4c3c(cn4C)C[C@H]2N(C)C1`, the Potency entry in [1], in assay [2], in assay [3], in [4], in assay [5] and in assay [6] was “inactive” throughout. Moreover, the Potency result in assay [7], in [8] and in assay [9] was “inactive” each time. In addition, the Potency in assay [10] (tumour line A) was 35.5 µM (active); in assay [10] (tumour line B) it was 17.8 µM (active).
